Experimental data published in the supplement of paper PMC11732987, “Enantioselective OTUD7B fragment discovery through chemoproteomics screening and high-throughput optimisation” (Communications Chemistry, 2025).

Key:
Experiment in all cases: log2 ratio of Biotin-Ahx-Ub-VS probe labelling (fragment/DMSO); higher = less target engagement (more negative = stronger competition), active = hit call of the paper (q ≤ 0.05, log2 ratio ≤ -1)
Conditions in all cases: compound concentration: 200 uM; treatment time: 3 h
USP34 = USP34 (UniProt Q70CQ2)
How it was run: (§1)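 HEK293T lysate, 495 µg per sample in Tris/CHAPS/IGEPAL buffer with protease inhibitors, was treated in triplicate with fragment at 200 µM or vehicle for 3 h and then with Biotin-Ahx-Ub-VS at 0.5 µM final for 1 h. Labelled DUBs were NeutrAvidin-enriched, digested with LysC and trypsin, and run by diaPASEF LC-MS/MS. Spectronaut label-free quantities were global-median-normalised, and values are average log2 fragment/vehicle ratios by unpaired t-test on proteins with ≥2 unique peptides.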

USP36 = molecular target: T1, USP36 (UniProt Q9P275)
T1 sequence (whole entry): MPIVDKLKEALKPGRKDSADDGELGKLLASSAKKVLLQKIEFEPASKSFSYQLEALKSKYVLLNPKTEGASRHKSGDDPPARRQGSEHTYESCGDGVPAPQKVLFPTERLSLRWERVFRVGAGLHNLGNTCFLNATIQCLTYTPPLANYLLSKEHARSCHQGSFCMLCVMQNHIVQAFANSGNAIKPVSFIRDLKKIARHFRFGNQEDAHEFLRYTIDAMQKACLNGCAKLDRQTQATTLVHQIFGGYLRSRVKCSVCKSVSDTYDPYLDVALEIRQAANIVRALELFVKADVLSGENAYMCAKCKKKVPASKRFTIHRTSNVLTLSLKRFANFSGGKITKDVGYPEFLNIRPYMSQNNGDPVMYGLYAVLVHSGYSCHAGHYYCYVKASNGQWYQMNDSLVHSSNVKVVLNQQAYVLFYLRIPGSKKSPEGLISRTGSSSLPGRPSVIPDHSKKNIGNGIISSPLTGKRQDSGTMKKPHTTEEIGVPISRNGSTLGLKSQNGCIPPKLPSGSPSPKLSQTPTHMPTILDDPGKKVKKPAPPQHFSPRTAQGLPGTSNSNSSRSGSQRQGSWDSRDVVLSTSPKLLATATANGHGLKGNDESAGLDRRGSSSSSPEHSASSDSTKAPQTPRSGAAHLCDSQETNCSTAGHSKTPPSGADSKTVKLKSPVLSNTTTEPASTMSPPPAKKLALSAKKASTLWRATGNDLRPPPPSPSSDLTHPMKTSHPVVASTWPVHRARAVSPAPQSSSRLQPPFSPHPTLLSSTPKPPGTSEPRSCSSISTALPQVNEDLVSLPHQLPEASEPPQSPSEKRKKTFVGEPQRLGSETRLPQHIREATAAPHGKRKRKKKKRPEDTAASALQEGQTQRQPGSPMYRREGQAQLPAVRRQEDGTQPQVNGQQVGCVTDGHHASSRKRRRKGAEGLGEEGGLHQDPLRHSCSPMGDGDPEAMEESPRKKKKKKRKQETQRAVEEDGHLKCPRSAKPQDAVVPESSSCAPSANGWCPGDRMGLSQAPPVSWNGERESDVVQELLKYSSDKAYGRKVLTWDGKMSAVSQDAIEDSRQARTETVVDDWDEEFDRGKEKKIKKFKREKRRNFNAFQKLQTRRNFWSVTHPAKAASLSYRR
How it was run: as §1

USP38 = molecular target: T2, USP38 (UniProt Q8NB14)
T2 sequence (whole entry): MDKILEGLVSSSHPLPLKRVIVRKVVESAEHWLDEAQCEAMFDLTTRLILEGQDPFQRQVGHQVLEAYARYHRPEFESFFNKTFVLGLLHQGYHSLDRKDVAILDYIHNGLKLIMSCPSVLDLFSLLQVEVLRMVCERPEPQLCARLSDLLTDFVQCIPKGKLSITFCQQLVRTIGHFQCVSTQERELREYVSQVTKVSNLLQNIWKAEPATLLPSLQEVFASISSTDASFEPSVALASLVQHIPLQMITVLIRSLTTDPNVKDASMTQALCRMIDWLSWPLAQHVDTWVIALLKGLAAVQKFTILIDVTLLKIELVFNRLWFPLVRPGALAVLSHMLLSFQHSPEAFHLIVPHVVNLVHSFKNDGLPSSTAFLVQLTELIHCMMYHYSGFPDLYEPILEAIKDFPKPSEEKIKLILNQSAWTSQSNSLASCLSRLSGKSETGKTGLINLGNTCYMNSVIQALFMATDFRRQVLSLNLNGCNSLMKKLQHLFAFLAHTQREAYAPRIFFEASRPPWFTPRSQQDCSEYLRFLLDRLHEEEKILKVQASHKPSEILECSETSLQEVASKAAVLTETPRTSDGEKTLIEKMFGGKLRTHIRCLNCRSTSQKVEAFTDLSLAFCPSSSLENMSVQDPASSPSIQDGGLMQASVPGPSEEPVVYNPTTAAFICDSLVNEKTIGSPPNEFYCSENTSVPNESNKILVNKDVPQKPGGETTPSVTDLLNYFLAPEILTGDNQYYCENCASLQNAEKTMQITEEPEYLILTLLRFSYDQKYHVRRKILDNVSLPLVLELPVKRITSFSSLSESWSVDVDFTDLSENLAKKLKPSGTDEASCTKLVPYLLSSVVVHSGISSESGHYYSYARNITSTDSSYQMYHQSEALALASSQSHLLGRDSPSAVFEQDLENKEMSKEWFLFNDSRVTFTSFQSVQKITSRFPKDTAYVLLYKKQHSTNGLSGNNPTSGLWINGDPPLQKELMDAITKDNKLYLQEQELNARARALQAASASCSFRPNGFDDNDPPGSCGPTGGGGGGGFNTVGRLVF
How it was run: as §1

USP39 = molecular target: T3, USP39 (UniProt Q53GS9)
T3 sequence (whole entry): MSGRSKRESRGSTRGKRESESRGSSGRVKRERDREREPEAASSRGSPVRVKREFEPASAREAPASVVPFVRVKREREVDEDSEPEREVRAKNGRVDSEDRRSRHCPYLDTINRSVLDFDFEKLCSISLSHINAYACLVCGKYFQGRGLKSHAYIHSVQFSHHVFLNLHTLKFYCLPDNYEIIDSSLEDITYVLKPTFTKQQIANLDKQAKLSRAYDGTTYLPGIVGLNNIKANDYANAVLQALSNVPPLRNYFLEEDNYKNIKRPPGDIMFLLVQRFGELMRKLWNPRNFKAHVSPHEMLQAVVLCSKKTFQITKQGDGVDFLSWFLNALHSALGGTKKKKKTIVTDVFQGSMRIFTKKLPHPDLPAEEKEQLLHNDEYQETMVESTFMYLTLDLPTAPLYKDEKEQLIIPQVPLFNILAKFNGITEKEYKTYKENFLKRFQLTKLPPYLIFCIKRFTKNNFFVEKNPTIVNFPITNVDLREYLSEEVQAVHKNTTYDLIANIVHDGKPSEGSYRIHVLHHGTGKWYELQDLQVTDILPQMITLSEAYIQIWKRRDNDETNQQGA
How it was run: as §1

USP4 = molecular target: T4, USP4 (UniProt Q13107)
T4 sequence (whole entry): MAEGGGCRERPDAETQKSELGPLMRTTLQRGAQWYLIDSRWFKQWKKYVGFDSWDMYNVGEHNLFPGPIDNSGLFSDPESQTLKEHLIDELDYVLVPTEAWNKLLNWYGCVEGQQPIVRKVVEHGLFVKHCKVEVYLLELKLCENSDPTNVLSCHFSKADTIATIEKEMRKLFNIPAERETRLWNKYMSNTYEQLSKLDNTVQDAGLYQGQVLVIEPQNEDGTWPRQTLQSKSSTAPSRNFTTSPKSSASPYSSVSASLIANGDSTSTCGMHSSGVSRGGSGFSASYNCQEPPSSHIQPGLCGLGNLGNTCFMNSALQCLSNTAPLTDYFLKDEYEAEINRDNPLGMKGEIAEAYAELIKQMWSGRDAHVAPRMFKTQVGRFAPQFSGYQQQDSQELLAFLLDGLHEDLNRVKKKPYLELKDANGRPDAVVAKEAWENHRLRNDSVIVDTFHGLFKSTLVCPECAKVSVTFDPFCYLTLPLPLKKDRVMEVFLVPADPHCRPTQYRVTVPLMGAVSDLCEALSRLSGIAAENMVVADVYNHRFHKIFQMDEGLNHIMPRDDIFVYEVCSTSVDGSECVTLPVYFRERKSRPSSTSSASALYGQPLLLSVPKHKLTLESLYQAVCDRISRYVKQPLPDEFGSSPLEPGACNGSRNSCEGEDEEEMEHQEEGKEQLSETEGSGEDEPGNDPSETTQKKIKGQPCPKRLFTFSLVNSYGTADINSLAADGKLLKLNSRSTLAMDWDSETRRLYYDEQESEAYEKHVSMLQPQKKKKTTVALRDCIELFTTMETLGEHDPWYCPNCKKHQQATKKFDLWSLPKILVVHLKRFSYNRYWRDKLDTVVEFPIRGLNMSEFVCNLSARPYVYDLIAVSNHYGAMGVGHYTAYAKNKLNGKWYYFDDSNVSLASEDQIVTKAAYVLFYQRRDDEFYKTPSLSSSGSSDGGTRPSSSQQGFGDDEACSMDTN
How it was run: as §1

Measured: log2 ratio of Biotin-Ahx-Ub-VS probe labelling

Chain of USP34 (Q70CQ2 whole entry, the tested form may be a part): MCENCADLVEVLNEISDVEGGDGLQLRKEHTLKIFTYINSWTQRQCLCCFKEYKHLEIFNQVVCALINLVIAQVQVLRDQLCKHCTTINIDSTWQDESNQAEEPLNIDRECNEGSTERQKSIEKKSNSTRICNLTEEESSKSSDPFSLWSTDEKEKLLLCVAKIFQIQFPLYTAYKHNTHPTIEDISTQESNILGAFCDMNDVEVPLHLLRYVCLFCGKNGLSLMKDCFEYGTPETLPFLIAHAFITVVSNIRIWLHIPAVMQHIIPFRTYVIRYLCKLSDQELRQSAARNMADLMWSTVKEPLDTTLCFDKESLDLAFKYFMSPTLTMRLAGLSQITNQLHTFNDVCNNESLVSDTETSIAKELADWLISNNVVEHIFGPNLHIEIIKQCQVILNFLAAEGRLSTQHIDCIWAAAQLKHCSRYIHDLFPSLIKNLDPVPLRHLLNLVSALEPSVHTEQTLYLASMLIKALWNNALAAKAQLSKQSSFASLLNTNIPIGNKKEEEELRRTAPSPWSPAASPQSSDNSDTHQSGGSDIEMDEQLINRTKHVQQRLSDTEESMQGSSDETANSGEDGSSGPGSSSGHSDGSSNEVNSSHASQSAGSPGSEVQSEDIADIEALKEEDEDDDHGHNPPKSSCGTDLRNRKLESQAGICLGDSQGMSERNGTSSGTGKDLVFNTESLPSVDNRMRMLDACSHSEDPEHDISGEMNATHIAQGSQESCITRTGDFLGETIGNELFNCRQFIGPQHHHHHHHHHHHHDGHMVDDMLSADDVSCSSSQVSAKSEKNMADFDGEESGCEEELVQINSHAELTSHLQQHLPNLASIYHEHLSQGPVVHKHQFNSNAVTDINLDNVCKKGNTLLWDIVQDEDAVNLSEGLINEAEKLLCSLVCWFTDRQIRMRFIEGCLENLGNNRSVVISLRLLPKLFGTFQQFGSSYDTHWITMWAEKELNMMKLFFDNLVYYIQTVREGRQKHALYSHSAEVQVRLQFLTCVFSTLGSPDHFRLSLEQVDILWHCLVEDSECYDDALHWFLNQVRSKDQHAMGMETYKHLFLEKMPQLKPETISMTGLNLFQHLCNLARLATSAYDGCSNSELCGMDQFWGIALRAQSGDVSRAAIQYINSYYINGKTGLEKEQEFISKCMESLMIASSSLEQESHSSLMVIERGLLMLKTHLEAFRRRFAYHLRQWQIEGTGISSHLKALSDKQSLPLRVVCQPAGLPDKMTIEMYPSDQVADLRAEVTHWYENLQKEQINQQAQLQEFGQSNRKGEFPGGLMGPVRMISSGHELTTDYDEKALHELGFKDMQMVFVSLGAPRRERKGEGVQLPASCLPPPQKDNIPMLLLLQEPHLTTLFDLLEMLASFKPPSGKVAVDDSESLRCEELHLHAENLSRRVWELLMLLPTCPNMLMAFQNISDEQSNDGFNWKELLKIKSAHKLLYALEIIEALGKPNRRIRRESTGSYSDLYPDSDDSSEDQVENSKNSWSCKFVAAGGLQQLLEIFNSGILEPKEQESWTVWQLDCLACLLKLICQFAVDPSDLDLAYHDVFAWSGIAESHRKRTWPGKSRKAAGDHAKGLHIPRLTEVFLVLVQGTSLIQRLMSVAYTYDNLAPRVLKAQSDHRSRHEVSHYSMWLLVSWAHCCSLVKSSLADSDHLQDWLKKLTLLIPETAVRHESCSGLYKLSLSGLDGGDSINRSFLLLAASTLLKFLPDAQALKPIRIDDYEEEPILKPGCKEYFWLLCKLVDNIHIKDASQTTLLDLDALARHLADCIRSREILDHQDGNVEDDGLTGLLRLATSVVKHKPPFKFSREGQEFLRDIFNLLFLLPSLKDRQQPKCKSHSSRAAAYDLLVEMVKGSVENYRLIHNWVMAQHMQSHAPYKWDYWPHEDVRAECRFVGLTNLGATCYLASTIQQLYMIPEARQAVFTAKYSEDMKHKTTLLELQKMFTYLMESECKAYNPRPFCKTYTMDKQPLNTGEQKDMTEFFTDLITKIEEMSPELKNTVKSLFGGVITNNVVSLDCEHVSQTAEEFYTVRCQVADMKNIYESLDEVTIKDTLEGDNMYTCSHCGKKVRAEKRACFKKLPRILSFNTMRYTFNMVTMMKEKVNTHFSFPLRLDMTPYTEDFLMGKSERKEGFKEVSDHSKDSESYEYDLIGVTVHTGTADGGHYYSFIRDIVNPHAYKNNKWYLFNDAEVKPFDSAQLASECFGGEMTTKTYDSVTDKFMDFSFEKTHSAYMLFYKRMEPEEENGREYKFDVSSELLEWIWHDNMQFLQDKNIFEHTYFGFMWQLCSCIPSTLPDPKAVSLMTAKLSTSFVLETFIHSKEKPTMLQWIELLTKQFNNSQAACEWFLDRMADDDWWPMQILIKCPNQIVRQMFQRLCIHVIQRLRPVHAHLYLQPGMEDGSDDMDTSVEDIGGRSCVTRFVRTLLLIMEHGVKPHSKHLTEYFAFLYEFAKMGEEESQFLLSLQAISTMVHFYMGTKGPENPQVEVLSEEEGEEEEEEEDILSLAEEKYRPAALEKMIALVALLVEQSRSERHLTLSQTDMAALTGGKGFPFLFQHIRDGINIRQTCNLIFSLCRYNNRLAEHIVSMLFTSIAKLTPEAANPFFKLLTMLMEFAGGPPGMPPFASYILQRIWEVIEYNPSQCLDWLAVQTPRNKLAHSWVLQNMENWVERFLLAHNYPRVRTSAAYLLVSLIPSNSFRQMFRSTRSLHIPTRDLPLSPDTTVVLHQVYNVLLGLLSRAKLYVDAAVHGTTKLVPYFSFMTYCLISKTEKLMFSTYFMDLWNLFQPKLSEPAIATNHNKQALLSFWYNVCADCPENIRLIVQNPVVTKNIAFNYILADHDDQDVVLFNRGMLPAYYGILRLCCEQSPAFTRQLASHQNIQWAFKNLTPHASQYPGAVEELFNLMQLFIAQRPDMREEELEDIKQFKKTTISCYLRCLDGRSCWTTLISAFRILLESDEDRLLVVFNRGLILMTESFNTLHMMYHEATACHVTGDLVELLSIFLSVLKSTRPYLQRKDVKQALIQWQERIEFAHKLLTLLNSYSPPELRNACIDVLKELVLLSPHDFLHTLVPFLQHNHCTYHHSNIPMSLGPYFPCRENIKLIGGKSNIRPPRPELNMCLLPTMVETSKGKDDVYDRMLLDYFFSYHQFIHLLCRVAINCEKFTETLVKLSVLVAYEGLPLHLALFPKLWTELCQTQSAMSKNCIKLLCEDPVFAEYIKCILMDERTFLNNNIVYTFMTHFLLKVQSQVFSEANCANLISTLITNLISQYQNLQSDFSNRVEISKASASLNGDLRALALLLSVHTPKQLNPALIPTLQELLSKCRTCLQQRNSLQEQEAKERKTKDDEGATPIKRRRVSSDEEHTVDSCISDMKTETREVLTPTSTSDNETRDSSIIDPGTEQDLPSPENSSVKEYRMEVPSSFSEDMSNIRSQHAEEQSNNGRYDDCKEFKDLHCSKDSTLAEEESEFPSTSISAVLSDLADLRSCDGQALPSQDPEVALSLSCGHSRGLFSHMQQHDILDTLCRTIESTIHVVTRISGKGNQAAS

CNC(=O)C1(NC(=O)CCl)CCCCC1
inactive: USP34 0.0737 | USP36 0.00681 | USP38 0.142 | USP39 0.392 | USP4 0.249
